{"source": "PubChem BioAssay (EPA / NIEHS)", "key": {"[1]": {"read-out": "Epidermal growth factor receptor (EGFR), EGFR (gene 1956)", "assay": "BSK_hDFCGF_EGFR: BioMAP Diversity Plus: hDFCGF Assay for Epidermal growth factor receptor (EGFR) Biomarker Activity (AID 2283057)", "conditions": "primary human foreskin fibroblasts; actives raise or lower the signal", "in_short": "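Measured by ELISA: EGFR levels on primary human foreskin fibroblasts 24 h after chemical treatment, analysed relative to DMSO with bidirectional fitting.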"}, "[2]": {"read-out": "Interleukin-8 (IL8), CXCL8 (gene 3576)", "assay": "BSK_hDFCGF_IL8: BioMAP Diversity Plus: hDFCGF Assay for Interleukin-8 (IL8) Biomarker Activity (AID 2283058)", "conditions": "primary human foreskin fibroblasts; actives raise or lower the signal", "in_short": "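hDFCGF human dermal fibroblasts; 24 h chemical exposure; IL-8 by ELISA; bidirectional curve fit vs DMSO baseline; gain or loss of signal scored.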"}, "[3]": {"assay": "BSK_hDFCGF_Proliferation: Cell Proliferation Assessment in the BioMAP Diversity Plus: hDFCGF Assay (AID 2283059);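 note: curves fitted for both rise and fall of signal versus DMSO baseline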", "conditions": "primary human foreskin fibroblasts", "in_short": "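Steps: dose primary human dermal fibroblasts (foreskin); […] fix in 10% TCA; stain with 0.1% SRB; read 560 nm; fit gain or loss of signal against DMSO.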"}, "[4]": {"read-out": "Macrophage colony-stimulating factor (MCSF), CSF1 (gene 1435)", "assay": "BSK_hDFCGF_MCSF: BioMAP Diversity Plus: hDFCGF Assay for Macrophage colony-stimulating factor (MCSF) Biomarker Activity (AID 2283060)", "conditions": "primary human foreskin fibroblasts; actives raise or lower the signal", "in_short": "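Human foreskin primary fibroblasts were treated with test chemical for 24 h, and M-CSF was then measured by ELISA. Data were fitted bidirectionally against DMSO as the negative control and activity baseline.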"}, "[5]": {"read-out": "TIMP metallopeptidase inhibitor 1 (TIMP1), TIMP1 (gene 7076)", "assay": "BSK_hDFCGF_TIMP1: BioMAP Diversity Plus: hDFCGF Assay for TIMP metallopeptidase inhibitor 1 (TIMP1) Biomarker Activity (AID 2283062)", "conditions": "primary human foreskin fibroblasts; actives raise or lower the signal", "in_short": "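Primary human foreskin fibroblasts in the hDFCGF system were dosed with compound for 24 h, then TIMP-1 was measured by ELISA. Activity was fitted bidirectionally relative to DMSO control; parallel SRB staining assessed cytotoxicity.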"}, "[6]": {"read-out": "Monokine induced gamma interferon (MIG), CXCL9 (gene 4283)", "assay": "BSK_hDFCGF_MIG: BioMAP Diversity Plus: hDFCGF Assay for Monokine induced gamma interferon (MIG) Biomarker Activity (AID 2283063)", "conditions": "primary human foreskin fibroblasts; actives raise or lower the signal", "in_short": "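ELISA read-out of MIG from primary human dermal fibroblasts 24 h post-dosing. Gain or loss of signal fitted bidirectionally, DMSO as baseline.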"}, "[7]": {"read-out": "Matrix Metallopeptidase 1 (MMP1), MMP1 (gene 4312)", "assay": "BSK_hDFCGF_MMP1: BioMAP Diversity Plus: hDFCGF Assay for Matrix Metallopeptidase 1 (MMP1) Biomarker Activity (AID 2283064)", "conditions": "primary human foreskin fibroblasts; actives raise or lower the signal", "in_short": "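hDFCGF primary fibroblasts (human foreskin); chemical added; 24 h; MMP1 by ELISA; bidirectional fit vs DMSO.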"}, "[8]": {"read-out": "Plasminogen activator inhibitor-1 (PAI1), SERPINE1 (gene 5054)", "assay": "BSK_hDFCGF_PAI1: BioMAP Diversity Plus: hDFCGF Assay for Plasminogen activator inhibitor-1 (PAI1) Biomarker Activity (AID 2283066)", "conditions": "primary human foreskin fibroblasts; actives raise or lower the signal", "in_short": "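PAI-1 levels, determined by ELISA, served as the endpoint in human foreskin fibroblast cultures exposed to compound for 24 h, with DMSO as baseline.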"}, "[9]": {"read-out": "Intercellular Adhesion Molecule 1 (ICAM1), ICAM1 (gene 3383)", "assay": "BSK_KF3CT_ICAM1: BioMAP Diversity Plus: KF3CT Assay for Intercellular Adhesion Molecule 1 (ICAM1) Biomarker Activity (AID 2283067)", "conditions": "primary human keratinocytes with fibroblasts; actives raise or lower the signal", "in_short": "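Human keratinocyte plus foreskin fibroblast primary co-culture was exposed to chemical for 24 h. ICAM-1 was then quantified by ELISA, and the data were fit bidirectionally against DMSO as the negative control and baseline.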"}, "[10]": {"read-out": "Interferon-gamma inducible Protein 10 (IP10), CXCL10 (gene 3627)", "assay": "BSK_KF3CT_IP10: BioMAP Diversity Plus: KF3CT Assay for Interferon-gamma inducible Protein 10 (IP10) Biomarker Activity (AID 2283068)", "conditions": "primary human keratinocytes with fibroblasts; actives raise or lower the signal", "in_short": "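KF3CT co-culture (keratinocytes + foreskin fibroblasts), 24 h compound, IP-10 by ELISA; bidirectional fit vs DMSO baseline.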"}, "[11]": {"assay": "BSK_KF3CT_SRB: Viability Assessment in the BioMAP Diversity Plus: KF3CT Assay (AID 2283069)", "conditions": "primary human keratinocytes with fibroblasts", "in_short": "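Keratinocytes co-cultured with foreskin fibroblasts (human primary); chemical added, 24 h; fix 10% TCA, stain 0.1% SRB, A560. Bidirectional fit vs DMSO.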"}, "[12]": {"read-out": "TIMP metallopeptidase inhibitor 2 (TIMP2), TIMP2 (gene 7077)", "assay": "BSK_KF3CT_TIMP2: BioMAP Diversity Plus: KF3CT Assay for TIMP metallopeptidase inhibitor 2 (TIMP2) Biomarker Activity (AID 2283071)", "conditions": "primary human keratinocytes with fibroblasts; actives raise or lower the signal", "in_short": "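Keratinocyte–fibroblast co-culture, 24 h exposure; TIMP-2 ELISA, DMSO-normalised bidirectional fit. Parallel SRB (0.1%, TCA-fixed, 560 nm) total-protein staining gauges cytotoxicity.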"}, "[13]": {"read-out": "Matrix Metallopeptidase 9 (MMP9), MMP9 (gene 4318)", "assay": "BSK_KF3CT_MMP9: BioMAP Diversity Plus: KF3CT Assay for Matrix Metallopeptidase 9 (MMP9) Biomarker Activity (AID 2283074)", "conditions": "primary human keratinocytes with fibroblasts; actives raise or lower the signal", "in_short": "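Human keratinocyte/foreskin fibroblast co-culture; compound added; 24 h; MMP-9 by ELISA; bidirectional fit vs DMSO baseline.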"}, "CD40, CD40 (gene 958)": {"read-out": "CD40, CD40 (gene 958)", "assay": "BSK_LPS_CD40: BioMAP Diversity Plus: LPS Assay for CD40 Biomarker Activity (AID 2283076)", "conditions": "primary human HUVEC with PBMC; actives raise or lower the signal", "in_short": "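Primary human umbilical vein endothelial cells co-cultured with peripheral blood mononuclear cells, LPS-stimulated, were dosed with chemical and read 24 h later. CD40 levels were measured by ELISA and fitted bidirectionally against DMSO as negative control and baseline.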"}, "[14]": {"read-out": "E-selectin (Homo sapiens) (UniProt P16581)", "assay": "BSK_LPS_Eselectin: BioMAP Diversity Plus: LPS Assay for Eselectin Biomarker Activity (AID 2283077)", "conditions": "primary human HUVEC with PBMC; actives raise or lower the signal", "in_short": "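Human umbilical vein endothelial cells co-cultured with peripheral blood mononuclear cells under LPS stimulation; E-selectin measured by ELISA 24 h after chemical dosing. Activity fitted bidirectionally against DMSO as negative control and baseline.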"}, "[15]": {"read-out": "Interleukin-8 (IL8), CXCL8 (gene 3576)", "assay": "BSK_LPS_IL8: BioMAP Diversity Plus: LPS Assay for Interleukin-8 (IL8) Biomarker Activity (AID 2283078)", "conditions": "primary human HUVEC with PBMC; actives raise or lower the signal", "in_short": "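Human umbilical vein endothelial cells co-cultured with PBMC were stimulated with LPS; IL-8 levels were measured by ELISA 24 h after chemical dosing. Activity was fitted bidirectionally against DMSO as negative control and baseline.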"}, "[16]": {"assay": "BSK_LPS_SRB: Viability Assessment in the BioMAP Diversity Plus: LPS Assay (AID 2283079);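 note: total protein by sulforhodamine B absorbance as a cytotoxicity measure; measured one day after compound addition; fitted in both directions against DMSO so loss or gain of signal counts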", "conditions": "primary human HUVEC with PBMC", "in_short": "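Human umbilical vein endothelial cells co-cultured with PBMC (LPS system) were dosed for 24 h. Total protein was stained with 0.1% sulforhodamine B after 10% TCA fixation, read at 560 nm, and fitted bidirectionally against DMSO baseline.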"}, "[17]": {"read-out": "Monocyte Chemoattractant Protein-1 (MCP1), CCL2 (gene 6347)", "assay": "BSK_LPS_MCP1: BioMAP Diversity Plus: LPS Assay for Monocyte Chemoattractant Protein-1 (MCP1) Biomarker Activity (AID 2283081)", "conditions": "primary human HUVEC with PBMC; actives raise or lower the signal", "in_short": "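HUVEC plus PBMC co-culture (human primary cells, LPS system) exposed to test chemical for 24 h; MCP-1 measured by ELISA. Bidirectional curve fitting against DMSO baseline; parallel SRB total-protein staining flags overt cytotoxicity.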"}, "[18]": {"assay": "BSK_LPS_PGE2: BioMAP Diversity Plus: LPS Assay for Prostaglandin E2 (PGE2) Biomarker Activity (AID 2283082)", "conditions": "primary human HUVEC with PBMC; actives raise or lower the signal", "in_short": "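Endpoint derived from bidirectional curve fitting versus DMSO of ELISA-measured PGE2 in LPS-stimulated human primary vascular co-culture (HUVEC with PBMC) harvested at 24 h.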"}, "[19]": {"read-out": "Macrophage colony-stimulating factor (MCSF), CSF1 (gene 1435)", "assay": "BSK_LPS_MCSF: BioMAP Diversity Plus: LPS Assay for Macrophage colony-stimulating factor (MCSF) Biomarker Activity (AID 2283083)", "conditions": "primary human HUVEC with PBMC; actives raise or lower the signal", "in_short": "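Human umbilical vein endothelial cells co-cultured with peripheral blood mononuclear cells were exposed to compound for 24 h. M-CSF levels were measured by ELISA, and bidirectional curve fitting used DMSO as the negative control and baseline.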"}}, "note": "“And” between values parts separate entries of the source, which are not always exact repeats. Equal values may be shown once. Some structures have more than one record in an assay (separate samples or runs), and their calls can disagree. The source made the active and inactive calls. Rule for the calls: active = hit-call score of the fitted dose curve at least 0.9, where 1 is the maximum; inactive = score below 0.9."}
{"smiles": "[Cd+2].[Cl-].[Cl-]", "values": [{"measurement": "AC50", "setting": "[1]", "value": "0.156 µM (active)"}, {"measurement": "outcome", "setting": "[1]", "value": "inactive"}, {"measurement": "AC50", "setting": "[2]", "value": "24.2 µM (active) and 23 µM (active)"}, {"measurement": "AC50", "setting": "[3]", "value": "919 nM (active) and 655 nM (active)"}, {"measurement": "AC50", "setting": "[4]", "value": "939 nM (active) and 1.2 µM (active)"}, {"measurement": "AC50", "setting": "[5]", "value": "1.12 µM (active) and 1.63 µM (active)"}, {"measurement": "AC50", "setting": "[6]", "value": "9.86 µM (active) and 5.69 µM (active)"}, {"measurement": "AC50", "setting": "[7]", "value": "3.97 µM (active) and 4.18 µM (active)"}, {"measurement": "AC50", "setting": "[8]", "value": "601 nM (active) and 305 nM (active)"}, {"measurement": "AC50", "setting": "[9]", "value": "29.2 µM (active) and 27.5 µM (active)"}, {"measurement": "AC50", "setting": "[10]", "value": "35.2 µM (active) and 33.4 µM (active)"}, {"measurement": "AC50", "setting": "[11]", "value": "32.4 µM (active) and 32.1 µM (active)"}, {"measurement": "AC50", "setting": "[12]", "value": "28.2 µM (active) and 20 µM (active)"}, {"measurement": "AC50", "setting": "[13]", "value": "16.2 µM (active) and 20.5 µM (active)"}, {"measurement": "AC50", "setting": "CD40, CD40 (gene 958)", "value": "13.1 µM (active)"}, {"measurement": "outcome", "setting": "CD40, CD40 (gene 958)", "value": "inactive"}, {"measurement": "AC50", "setting": "[14]", "value": "32.8 µM (active) and 35.4 µM (active)"}, {"measurement": "AC50", "setting": "[15]", "value": "28.9 µM (active)"}, {"measurement": "outcome", "setting": "[15]", "value": "inactive"}, {"measurement": "outcome", "setting": "[16]", "value": "inactive"}, {"measurement": "outcome", "setting": "[17]", "value": "inactive"}, {"measurement": "outcome", "setting": "[18]", "value": "inactive"}, {"measurement": "AC50", "setting": "[19]", "value": "19.5 µM (active) and 31.2 µM (active)"}]}
